An excerpt weighted towards active compounds, which were near 2% of everything screened.
PKM2 act: PKM2 (human) enzyme activation. Potency, µM (highest dose often 57.5 µM), for inactives: top-dose activation, most hits filed as activators. AID 1631. purified PKM2, Kinase-Glo ATP luminescence, activation; response scale: 0% is enzyme alone, no compound. 260,000 compounds, 0.34% hits; also: potency is read from the fitted curve at half-maximal effect; % is scaled to controls: 0 for no effect and ±100 for the full control effect; nearly all actives have a fitted effect of over 55% in size
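ATP formation by purified human PK-M2, quantified via coupled luciferase luminescence after 1 h at room temperature with 0.1 mM ADP and 0.5 mM PEP final.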
IL2 activator: IL-2 activation; IL-2 activation reporter assay, cell-based qHTS; stimulated with anti-CD3/CD4/CD28 beads; in transgenic mouse T cells; activation, % (series mostly up to about 46 µM); 360,000 compounds, 0.065% hits; AID 652025; in the data active = activation above about 50%; inconclusive = mostly about 30% to 49%; also: 0% is about no effect
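Unstimulated transgenic mouse T cells; 60-min compound exposure; bead-based TCR/CD4/CD28 stimulation; 18 h culture, 37 degrees C; dual fluorescence (EGFP, DsRed) plate cytometry.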
NPSR antagonist: blocks cAMP signaling of the human neuropeptide S receptor; Q6W5P4; Potency, µM (top dose mostly 38.3 µM), for the others: at the highest dose activity change, negative = inhibition, hits mostly inhibitors; 220,000 compounds, 1% hits; CHO-NPSR cells, cAMP TR-FRET, antagonist mode; also: potency is read from the fitted curve at half-maximal effect; % is scaled to controls: 0 for no effect and ±100 for the full control effect; nearly all actives have a fitted effect of over 50% in size
ClpP mod: qHTS Assay for Activators of ClpP | ATP-dependent Clp protease proteolytic subunit (Bacillus subtilis (strain 168)), P80244 | purified B. subtilis ClpP, FRET peptide cleavage, 20 min | Potency, µM (titrated, usually from 57.5 µM), for the others: at the top dose activity change, negative = active | 340,000 compounds, 1.9% hits | AID 651965, 2013; active = well fitted falling curve with a large enough effect; inconclusive = small, poorly fitted or top-dose-only effect; inactive = no such curve, though single readings can be large or run the other way; also: potency is read from the fitted curve at half-maximal effect; the source files actives as falling curves though it sought activators and does not explain the sign; nearly all actives have a fitted effect of over 65% in size
Target sequence (P80244 whole entry, looked up): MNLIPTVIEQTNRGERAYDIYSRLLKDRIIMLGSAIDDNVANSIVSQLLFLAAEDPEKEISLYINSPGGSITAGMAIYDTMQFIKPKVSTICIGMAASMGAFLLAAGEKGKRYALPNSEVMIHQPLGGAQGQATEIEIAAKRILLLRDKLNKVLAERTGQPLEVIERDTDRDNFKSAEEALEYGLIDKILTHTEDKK
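FRET quenching reversal measured ClpP activation: 10 microg/mL B. subtilis ClpP at pH 8 with the FRET-FV decapeptide, read at 430 nm after 320 nm excitation. The 20-min minus 0-min signal was scaled between DMSO/no-enzyme wells and ADEP (5.8 microM final).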
* hit, by the source's call; ? = inconclusive; . = no result given; [ ] = remark or other dose. Unless noted, calls follow the shape of the dose curve; as a rule, active = well fitted curve in the direction sought with a large enough effect; inconclusive = small, poorly fitted or top-dose-only effect, or another doubt; inactive = no such curve, though single readings can be large; an effect the other way counts as inactive or inconclusive.

SMILES	PKM2 act	IL2 activator	NPSR antagonist	ClpP mod
Cc1ccc(Nc2c(-c3c[nH]c4ccccc34)nc3cc(C)ccn23)cc1	.	.	.	28.2µM*
Cc1ccc(C)c(S(=O)(=O)N2CCCC2CNC(=O)C(=O)NCCc2ccccc2)c1 (stereo not drawn)	.	-1.0	.	-1.7%
CCn1c2c(c(=O)n3ncc(C(=O)Nc4cc(Cl)ccc4OC)c13)CN(Cc1ccc(OC)cc1)CC2	.	.	.	31.6µM*
Cn1c(=O)c(-c2ccccc2)nc2ccccc21	4.3%	-0.8	4.0%[46.1 µM]	25.1µM*
O=C(COC(=O)Cc1c(Cl)cccc1Cl)NCC1CCCO1 (stereo not drawn)	-3.4%	-0.3	6.8%	25.1µM*
Fc1ccc(-n2cc(-c3ccccc3)c3c(NCCc4ccccc4)ncnc32)cc1	.	.	.	31.6µM*
CC(C)(C)OC(=O)COc1cc(OCC(=O)OC(C)(C)C)c2c(=O)cc(-c3ccccc3)oc2c1	6.5%	-4.1	6.31µM*	?
COc1ccc(C(=O)Oc2cc(C)[nH]c(=O)c2[N+](=O)[O-])c(OC)c1	-5.2%	2.2	.	-14.2%
COc1ccc(N=c2oc3cc(O)ccc3cc2C(=O)NCC2CCCO2)cc1 (stereo not drawn)	3.2%	1.3	-10.1%[46.1 µM]	-19.9%
CCOc1ccc(C(=O)NCCc2sc(-c3ccc(C)cc3)nc2C)cc1	.	.	.	3.9%
CCN1CCN(C(c2ccccc2)c2nnnn2Cc2ccc3c(c2)OCO3)CC1 (stereo not drawn)	0.1%	2.7	-7.1%	0.8%
C=CCn1c(=NC(=O)c2ccco2)sc2cc(C(=O)OCC)ccc21	-1.4%	-3.0	-40.1%	22.4µM*
O=C(C1=NN(c2ccccc2)C2C(=O)N(c3cccc(Cl)c3)C(=O)C12)c1ccccc1 (stereo not drawn)	-3.6%	-2.3	-10.2%	17.8µM*
Cc1ccc2nc(SC(C)C(=O)NC3CCCc4ccccc43)[nH]c2c1 (stereo not drawn)	-17.7%	0.9	-9.7%	25.1µM*
CN(C(=O)c1ccco1)c1nc2c(s1)CCCC2	-34.0%	-0.6	-7.5%[46.1 µM]	-1.2%
Cc1cc(F)ccc1S(=O)(=O)N1CCCOC1CNC(=O)C(=O)NCCN1CCOCC1 (stereo not drawn)	-1.4%	0.1	.	0.7%
CCCCOn1c(C)c(C(=O)OCC)c2c3nonc3ccc21	.	0.5	.	17.8µM*
O=C(NCCCO)NC(=S)c1cccc2ccccc12	-7.8%	1.8	11.2%	.
C[C@@H]1COC(=O)[C@H](CC(=O)OC(C)(C)C)C/C=C\C[C@H](CC(=O)N(CCO)Cc2ccccc2)C(=O)N1	.	-0.3	.	-1.9%
O=C1NC(c2cccc3ccccc23)Nc2ccccc21 (stereo not drawn)	.	0.1	.	?
O=C(NCC(=O)N1CCCCCCC1)c1cccc([N+](=O)[O-])c1	.	1.6	.	-1.5%
CC(C)(C)OC(=O)COc1cc(O)c2c(=O)cc(-c3ccccc3)oc2c1	-13.3%	-3.9	-28.4%[46.1 µM]	-2.0%
COCCCNC(=O)c1oc2c(c1C)-c1nn(Cc3cccc(Cl)c3)cc1CC2	.	.	.	-24.6%
Cc1cc(OCC(=O)N(Cc2ccco2)C2CCS(=O)(=O)C2)cc(C)c1Cl (stereo not drawn)	6.1%	0.1	-50.1%	28.2µM*
COc1ccc2oc(C(=O)Nc3nnc(C)s3)c(C)c2c1	.	0.1	.	28.2µM*
SMILES	PKM2 act	IL2 activator	NPSR antagonist	ClpP mod
COCCNC(=O)c1c[nH]c2ccc(S(=O)(=O)N3CCOCC3)cc2c1=O	0.2%	-5.0	.	4.1%
CCCn1c(N)c(N(CCOC)C(=O)COC(=O)c2ccccc2NCCO)c(=O)[nH]c1=O	.	-3.8	.	?
COc1ccc(-c2nc3c(c(=O)[nH]c(=O)n3Cc3ccccc3)n2Cc2ccccc2)cc1	-5.3%	0.5	5.4%[46.1 µM]	28.2µM*
Cc1ccc(-c2nnn3c2nc(N2CCC(C)CC2)c2ccccc23)cc1	.	.	.	-3.7%
Cn1c(=O)c2c(-c3ccccc3)n(-c3ccccc3O)cc2n(C)c1=O	-0.2%	-1.4	-3.6%[46.1 µM]	28.2µM*
O=C(c1cnc(N2CCCCC2)c2ccccc12)N1CCN(c2ccc(Cl)cc2)CC1	.	.	.	25.1µM*
COc1ccc2oc(C(=O)OCC(=O)Nc3ccc(OC)c(S(N)(=O)=O)c3)c(C)c2c1	.	0.1	.	28.2µM*
C=CCn1c(O)c(N=NC(=S)Nc2ccc(OC)cc2)c2ccccc21	-3.5%	-3.9	-4.6%	22.4µM*
CCN(C(=O)CSc1nnc(-c2cccs2)n1N)c1c(N)n(Cc2ccccc2)c(=O)[nH]c1=O	.	-0.6	.	35.5µM*
CC(=O)N1N=C(c2ccc(Cl)cc2)CC1c1ccco1 (stereo not drawn)	25.1µM*	-0.2	-54.4%	.
COCCN(CCOC)c1ncnc2c1c(-c1ccccc1)cn2-c1ccc(C)c(Cl)c1	.	.	.	28.2µM*
CCc1ccc2n(-c3ccc(OC)cc3)c([S-])c(C(=O)Nc3cc(C)cc(C)c3)[n+]2c1	0.3%	-0.9	10µM*	.
CCOC(=O)c1nc2nc(-c3cccs3)cc(C(F)(F)F)n2n1	-6.3%	0.8	9.8%	?
